Data published in the supplement of paper PMC10849652.
Of roughly 7,900 targets only a part is listed; those with a hit were picked by preference. About 0.6% of all pairs of compound and target were hits. Unmarked numbers belong to inactive results.

Tests used:
Assay in all cases: log2 fold change, soluble protein after heating vs DMSO (PISA); higher = thermal stabilisation; K562 cells, 10 uM, 30 min; active = over 0.2 and 3.5 SD of the protein, either way, in both replicates (recomputed)
erlotinib = compound: C#Cc1cccc(Nc2ncnc3cc(OCCOC)c(OCCOC)cc23)c1 [erlotinib]
Summary of the method: (§1)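 Aliquots of K562 cells (2×10^6 cells/mL) treated with 10 μM compound for 30 min were heated for 3 min over 48°C-58°C. After pooling and extraction in PBS with 0.5% NP-40 at 4°C, soluble protein from a 21,000xg, 90 min spin was quantified by TMTpro 16plex LC-MS/MS with channel sums equalised. Thermal stability is expressed against control samples, from duplicates, as a log2 fold change.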

[1] = compound: C/C(=N\NC(=O)C1=CC(=CC=C1)S(=O)(=O)N2CCOCC2)/C3=C(C=CC(=C3)Cl)O
Summary of the method: as §1

[2] = compound: C1=CC(=C(C=C1Cl)C2=NC3=NC=CN=C3C(=N2)NC4=CC=NC=C4)F
Summary of the method: as §1

[3] = compound: C1=CC(=CC=C1C2=NC3=C(N2)C=C(C=C3)C(=O)N)OC4=CC=C(C=C4)Cl
Summary of the method: as §1

[4] = compound: C1=CC2=C(C=CC(=C2)/C=C\3/C(=O)NC(=NCC4=CC=CS4)S3)N=C1
Summary of the method: as §1

[5] = compound: C1=CC2=NC=CN=C2C=C1/C=C/3\C(=O)NC(=O)S3
Summary of the method: as §1

[6] = compound: C1=CC=C(C=C1)C2=NC(=C(N2)C3=CC=NC=C3)C4=CC(=C(C=C4)Cl)O
Summary of the method: as §1

[7] = compound: C1=CC=C2C(=C1)C3=NNC4=CC=CC(=C43)C2=O
Summary of the method: as §1

[8] = compound: C1CCN(C1)C(=O)NC2=CC=CC(=C2)NC3=NC=C(C(=N3)NCCC4=CN=CN4)Br
Summary of the method: as §1

[9] = compound: C1CN(CCC1(CC2=CC=C(C=C2)Cl)N)C3=NC=NC4=C3C=CN4
Summary of the method: as §1

Chain of UniProt P52597 (P52597 whole entry, looked up): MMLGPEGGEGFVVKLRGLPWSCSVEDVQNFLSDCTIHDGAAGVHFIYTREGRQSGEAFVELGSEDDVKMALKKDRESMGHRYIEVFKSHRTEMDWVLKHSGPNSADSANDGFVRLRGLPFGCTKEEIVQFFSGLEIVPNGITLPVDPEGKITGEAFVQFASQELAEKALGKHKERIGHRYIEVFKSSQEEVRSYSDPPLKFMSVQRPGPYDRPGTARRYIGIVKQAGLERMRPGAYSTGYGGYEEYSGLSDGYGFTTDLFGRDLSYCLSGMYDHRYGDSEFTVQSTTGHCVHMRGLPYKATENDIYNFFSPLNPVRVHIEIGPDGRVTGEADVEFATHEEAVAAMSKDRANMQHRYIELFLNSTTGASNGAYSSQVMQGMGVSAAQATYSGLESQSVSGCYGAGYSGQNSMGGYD
Chain of UniProt O15228 (O15228 whole entry, looked up): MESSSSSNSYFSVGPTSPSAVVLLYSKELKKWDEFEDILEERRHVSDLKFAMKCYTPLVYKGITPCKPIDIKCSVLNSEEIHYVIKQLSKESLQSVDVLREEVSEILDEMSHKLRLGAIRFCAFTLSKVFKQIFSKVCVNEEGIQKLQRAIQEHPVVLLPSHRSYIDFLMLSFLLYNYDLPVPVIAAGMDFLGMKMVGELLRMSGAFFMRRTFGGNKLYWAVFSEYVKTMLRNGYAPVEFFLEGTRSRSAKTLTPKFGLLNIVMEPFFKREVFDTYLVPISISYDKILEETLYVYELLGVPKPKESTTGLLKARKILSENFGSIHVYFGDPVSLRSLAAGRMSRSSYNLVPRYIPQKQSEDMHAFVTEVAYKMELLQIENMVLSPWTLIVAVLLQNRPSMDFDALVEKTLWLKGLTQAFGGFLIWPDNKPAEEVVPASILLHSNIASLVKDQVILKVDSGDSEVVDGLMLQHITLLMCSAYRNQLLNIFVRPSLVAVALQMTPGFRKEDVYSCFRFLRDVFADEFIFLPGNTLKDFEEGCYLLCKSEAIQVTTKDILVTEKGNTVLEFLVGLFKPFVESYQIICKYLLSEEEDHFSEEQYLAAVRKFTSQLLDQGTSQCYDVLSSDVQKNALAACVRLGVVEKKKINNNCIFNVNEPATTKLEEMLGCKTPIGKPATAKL
Chain of UniProt Q03013 (Q03013 whole entry, looked up): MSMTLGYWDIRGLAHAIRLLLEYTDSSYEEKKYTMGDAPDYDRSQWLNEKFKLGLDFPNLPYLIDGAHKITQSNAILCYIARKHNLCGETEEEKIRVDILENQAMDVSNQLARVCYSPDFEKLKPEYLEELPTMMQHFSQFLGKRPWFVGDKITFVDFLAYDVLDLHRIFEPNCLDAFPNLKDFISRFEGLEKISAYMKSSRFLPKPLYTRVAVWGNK
Chain of UniProt P49841 (P49841 whole entry, looked up): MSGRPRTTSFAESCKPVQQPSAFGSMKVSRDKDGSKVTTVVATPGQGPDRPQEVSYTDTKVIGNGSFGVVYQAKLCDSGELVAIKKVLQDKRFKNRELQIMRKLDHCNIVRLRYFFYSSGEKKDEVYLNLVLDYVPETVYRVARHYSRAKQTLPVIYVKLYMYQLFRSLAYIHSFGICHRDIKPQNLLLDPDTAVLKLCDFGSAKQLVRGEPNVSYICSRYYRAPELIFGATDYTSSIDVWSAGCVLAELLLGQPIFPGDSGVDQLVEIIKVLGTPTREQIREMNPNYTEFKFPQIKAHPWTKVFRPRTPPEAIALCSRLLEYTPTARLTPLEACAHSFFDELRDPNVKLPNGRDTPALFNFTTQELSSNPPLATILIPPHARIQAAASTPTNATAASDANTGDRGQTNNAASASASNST
Chain of UniProt P01112 (P01112 whole entry, looked up): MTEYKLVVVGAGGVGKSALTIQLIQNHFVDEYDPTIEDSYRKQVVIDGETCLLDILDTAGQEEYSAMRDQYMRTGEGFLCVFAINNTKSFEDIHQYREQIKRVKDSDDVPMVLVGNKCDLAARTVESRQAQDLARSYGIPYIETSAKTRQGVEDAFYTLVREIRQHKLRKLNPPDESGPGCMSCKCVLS
Chain of UniProt P13807 (P13807 whole entry, looked up): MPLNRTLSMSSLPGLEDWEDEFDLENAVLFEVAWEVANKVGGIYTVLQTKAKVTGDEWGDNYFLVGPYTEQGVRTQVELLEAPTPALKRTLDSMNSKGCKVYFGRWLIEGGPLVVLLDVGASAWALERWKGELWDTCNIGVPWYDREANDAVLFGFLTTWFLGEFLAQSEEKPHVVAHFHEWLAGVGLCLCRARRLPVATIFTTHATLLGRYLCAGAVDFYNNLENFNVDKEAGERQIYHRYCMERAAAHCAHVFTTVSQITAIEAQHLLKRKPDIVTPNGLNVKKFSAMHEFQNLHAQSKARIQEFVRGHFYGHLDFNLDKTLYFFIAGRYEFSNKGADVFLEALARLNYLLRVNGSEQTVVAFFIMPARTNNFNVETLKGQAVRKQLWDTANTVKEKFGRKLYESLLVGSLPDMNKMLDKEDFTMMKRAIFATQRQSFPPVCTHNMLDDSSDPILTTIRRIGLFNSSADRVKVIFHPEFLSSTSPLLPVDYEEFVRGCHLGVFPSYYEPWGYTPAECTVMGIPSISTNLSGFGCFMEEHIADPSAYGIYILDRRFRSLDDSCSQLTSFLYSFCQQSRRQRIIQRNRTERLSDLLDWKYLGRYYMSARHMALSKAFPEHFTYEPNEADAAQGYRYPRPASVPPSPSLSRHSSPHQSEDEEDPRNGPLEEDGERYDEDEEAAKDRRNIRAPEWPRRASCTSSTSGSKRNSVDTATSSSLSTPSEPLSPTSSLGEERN
Chain of UniProt Q13547 (Q13547 whole entry, looked up): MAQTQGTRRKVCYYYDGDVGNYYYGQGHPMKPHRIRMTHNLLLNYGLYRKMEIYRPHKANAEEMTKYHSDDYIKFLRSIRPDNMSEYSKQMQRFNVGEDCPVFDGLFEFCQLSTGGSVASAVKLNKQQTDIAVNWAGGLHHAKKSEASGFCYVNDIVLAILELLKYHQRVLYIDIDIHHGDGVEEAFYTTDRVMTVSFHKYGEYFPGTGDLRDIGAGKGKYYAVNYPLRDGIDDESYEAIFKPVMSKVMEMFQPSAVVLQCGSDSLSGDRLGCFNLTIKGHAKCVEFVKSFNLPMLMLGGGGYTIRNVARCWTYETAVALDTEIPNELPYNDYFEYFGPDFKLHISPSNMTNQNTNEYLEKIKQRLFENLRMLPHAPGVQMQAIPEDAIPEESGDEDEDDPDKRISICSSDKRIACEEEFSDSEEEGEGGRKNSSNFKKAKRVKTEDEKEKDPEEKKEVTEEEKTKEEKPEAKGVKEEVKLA
Chain of UniProt P22087 (P22087 whole entry, looked up): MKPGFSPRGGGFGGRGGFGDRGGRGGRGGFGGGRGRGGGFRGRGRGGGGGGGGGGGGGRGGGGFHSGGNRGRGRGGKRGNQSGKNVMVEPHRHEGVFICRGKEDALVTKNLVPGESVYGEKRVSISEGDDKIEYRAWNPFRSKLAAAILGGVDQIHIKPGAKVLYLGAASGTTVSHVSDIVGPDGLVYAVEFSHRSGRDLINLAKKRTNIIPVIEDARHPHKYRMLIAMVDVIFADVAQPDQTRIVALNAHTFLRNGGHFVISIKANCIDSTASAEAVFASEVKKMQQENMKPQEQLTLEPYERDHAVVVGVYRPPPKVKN
Chain of UniProt P06865 (P06865 whole entry, looked up): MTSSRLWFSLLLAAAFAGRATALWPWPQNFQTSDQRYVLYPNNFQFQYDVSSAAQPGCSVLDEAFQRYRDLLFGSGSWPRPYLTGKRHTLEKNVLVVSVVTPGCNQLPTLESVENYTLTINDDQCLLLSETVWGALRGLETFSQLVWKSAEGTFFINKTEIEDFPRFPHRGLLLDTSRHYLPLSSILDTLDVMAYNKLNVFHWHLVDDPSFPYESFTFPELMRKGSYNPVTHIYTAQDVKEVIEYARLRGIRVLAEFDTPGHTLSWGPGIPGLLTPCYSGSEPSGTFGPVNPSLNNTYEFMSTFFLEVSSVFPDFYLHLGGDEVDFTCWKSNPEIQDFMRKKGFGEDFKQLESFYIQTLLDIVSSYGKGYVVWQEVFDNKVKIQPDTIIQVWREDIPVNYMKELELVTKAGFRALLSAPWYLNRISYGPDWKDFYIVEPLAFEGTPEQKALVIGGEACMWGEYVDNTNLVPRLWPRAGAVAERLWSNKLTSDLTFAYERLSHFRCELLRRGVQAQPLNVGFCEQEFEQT
Chain of UniProt P50213 (P50213 whole entry, looked up): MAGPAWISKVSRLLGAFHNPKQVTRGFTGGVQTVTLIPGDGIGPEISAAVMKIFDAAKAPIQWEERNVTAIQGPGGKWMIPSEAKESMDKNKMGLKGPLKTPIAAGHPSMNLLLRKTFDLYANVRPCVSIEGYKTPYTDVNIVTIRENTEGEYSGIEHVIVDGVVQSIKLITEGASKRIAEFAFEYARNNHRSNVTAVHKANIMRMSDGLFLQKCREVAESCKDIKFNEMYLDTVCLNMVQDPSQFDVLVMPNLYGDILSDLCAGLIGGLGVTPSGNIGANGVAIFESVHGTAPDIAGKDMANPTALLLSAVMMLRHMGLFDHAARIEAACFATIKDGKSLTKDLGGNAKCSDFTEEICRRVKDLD
Chain of UniProt Q9BTY2 (Q9BTY2 whole entry, looked up): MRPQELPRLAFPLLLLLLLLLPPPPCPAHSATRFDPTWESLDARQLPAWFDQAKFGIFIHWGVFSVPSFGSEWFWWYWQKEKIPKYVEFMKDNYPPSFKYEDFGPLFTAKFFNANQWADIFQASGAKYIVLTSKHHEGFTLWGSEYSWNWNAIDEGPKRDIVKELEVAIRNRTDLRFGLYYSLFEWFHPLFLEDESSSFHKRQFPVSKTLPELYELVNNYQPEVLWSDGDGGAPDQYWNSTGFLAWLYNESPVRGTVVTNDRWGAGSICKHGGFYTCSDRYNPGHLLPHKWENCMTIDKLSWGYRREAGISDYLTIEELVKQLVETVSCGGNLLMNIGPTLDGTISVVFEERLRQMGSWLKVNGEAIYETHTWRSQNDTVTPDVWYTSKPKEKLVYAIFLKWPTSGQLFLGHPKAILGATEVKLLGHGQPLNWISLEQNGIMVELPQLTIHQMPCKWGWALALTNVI
Chain of UniProt P63218 (P63218 whole entry, looked up): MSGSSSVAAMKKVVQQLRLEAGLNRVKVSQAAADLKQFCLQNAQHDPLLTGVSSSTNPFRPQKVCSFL

Target | log2 fold change (erlotinib) | log2 fold change [1] | log2 fold change [2] | log2 fold change [3] | log2 fold change [4] | log2 fold change [5] | log2 fold change [6] | log2 fold change [7] | log2 fold change [8] | log2 fold change [9]
GTF2B (UniProt Q00403) | 0.069 | 0.136 | 0.048 | -0.035 | 0.149 | 0.027 | -0.033 | 0.01 | -0.065 | -0.046
FECH isoform 2 (UniProt P22830) | 0.191 | -0.179 | 0.349 | 0.206 | 0.162 | 0.048 | 0.429 | 0.135 | 0.172 | 0.046
FUT8 (UniProt Q9BYC5) | -0.036 | 0.019 | -0.07 | -0.12 | -0.145 | -0.055 | -0.004 | -0.038 | 0.045 | -0.038
FKBP7 (UniProt Q9Y680) | -0.027 | -0.027 | 0.005 | 0.037 | 0 | 0.081 | -0.037 | -0.042 | 0.039 | 0.048
GNPAT (UniProt O15228) | 0.067 | 0.112 | 0.075 | -0.001 | 0.073 | 0.03 | 0.057 | 0.019 | -0.003 | 0.058
HRAS (UniProt P01112) | 0.029 | 0.034 | 0.069 | 0.146 | -0.356 | -0.244 | 0.138 | -0.168 | -0.08 | 0.048
GSK3B isoform 2 (UniProt P49841) | -0.024 | -0.051 | 0.007 | 0.027 | 0.038 | -0.013 | 0.095 | 0.091 | 0.042 | 0.159
HLTF (UniProt Q14527) | -0.005 | 0.018 | 0.068 | 0.039 | 0.034 | -0.067 | -0.009 | 0.044 | -0.016 | -0.011
HEATR5B (UniProt Q9P2D3) | -0.009 | 0.059 | -0.128 | 0.025 | -0.067 | 0.004 | 0.007 | 0.05 | -0.026 | 0.043
GPX4 (UniProt P36969) | -0.021 | 0.035 | -0.012 | 0.057 | -0.007 | 0.006 | 0.142 | -0.063 | -0.036 | 0.058
IDH3A (UniProt P50213) | 0.021 | 0.034 | 0.1 | 0.023 | 0.021 | 0.017 | -0.03 | 0.024 | -0.009 | 0.028
HTATIP2 isoform 3 (UniProt Q9BUP3) | 0.016 | 0.112 | 0.016 | -0.02 | -0.143 | 0.005 | 0.012 | 0.033 | -0.039 | 0.005
ICAM1 (UniProt P05362) | 0.008 | 0.008 | 0.015 | 0.018 | -0.005 | -0.033 | -0.01 | -0.004 | -0.047 | 0.073
HEXA (UniProt P06865) | 0.012 | -0.012 | 0.013 | 0.007 | 0.024 | 0.004 | -0.003 | -0.023 | 0.01 | 0.007
FBL (UniProt P22087) | 0.06 | -0.153 | -0.566 (active) | 0.013 | -0.102 | 0.13 | -0.099 | -0.091 | 0.054 | -0.117
HDAC1 (UniProt Q13547) | 1.14 (active) | 0.015 | 0.011 | -0.01 | 0.16 | 0.004 | 0.021 | -0.055 | -0.004 | -0.018
GLS (UniProt O94925) | 0.003 | 0.105 | 0.174 | -0.107 | -0.043 | 0.14 | 0.034 | -0.023 | -0.091 | -0.03
GTF3C4 (UniProt Q9UKN8) | -0.016 | 0.065 | 0.026 | 0.003 | 0.025 | -0.005 | 0.003 | -0.022 | -0.026 | 0.027
GYS1 (UniProt P13807) | -0.022 | -0.104 | -0.345 | -0.066 | -0.071 | -0.003 | -0.14 | 0.176 | -0.021 | -0.069
FUCA2 (UniProt Q9BTY2) | -0.001 | -0.03 | -0.026 | 0.013 | 0.015 | 0.038 | 0.033 | 0.029 | 0.056 | 0.017
HIC2 (UniProt Q96JB3) | 0.128 | 0 | -0.17 | 0.028 | -0.159 | -0.08 | 0.012 | -0.266 | -0.023 | -0.09
GCC2 (UniProt Q8IWJ2) | -0.062 | 0 | -0.155 | -0.017 | -0.076 | 0.034 | -0.032 | -0.021 | -0.054 | -0.154
GGA2 (UniProt Q9UJY4) | 0.036 | -0.041 | -0.151 | 0.003 | 0.063 | 0.033 | -0.053 | -0.013 | 0.025 | -0.016
GSTM4 (UniProt Q03013) | 0.084 | -0.029 | 0.217 | -0.002 | -0.038 | 0.268 | -0.031 | -0.128 | 0.018 | 0.062
HNRNPF (UniProt P52597) | 0.02 | 0.126 | -0.036 | -0.034 | -0.098 | 0.017 | 0.079 | 0.003 | -0.044 | -0.044
GNG5 (UniProt P63218) | -0.07 | 0.01 | 0.436 (active) | 0.089 | 0.031 | -0.001 | 0.072 | 0.038 | -0.037 | -0.044
HDGFL2 (UniProt Q7Z4V5) | 0.002 | 0.001 | 0.042 | -0.006 | -0.046 | 0.048 | -0.01 | -0.046 | 0.033 | 0.057
